# Shown are actives, neighbours in structure and some others; about 0.93% of the full set was active somewhere.
# LAP4-GFP MLPCN: alters LAP4-GFP fluorescence in TOR pathway yeast screen. S. cerevisiae LAP4-GFP multiplex, flow cytometry GFP, 3 h; median GFP as percent of DMSO wells. GFP response vs DMSO, % at 10 µM. actives 0.34% (n = 320,000);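 active = GFP response vs DMSO above a set limit, about the screen mean plus 3 SD, cut at about 150% in these data; inconclusive = under 70 cell events counted for the yeast strain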
# RPL19A TOR yeast: modulators of TOR pathway RPL19A-GFP in S. cerevisiae. actives 0.3% (n = 330,000). S. cerevisiae RPL19A-GFP strain, flow cytometry, 3 h; active compounds read low. percent response vs DMSO, % at 10 µM;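 active = percent response vs DMSO below 50%; inconclusive = fewer than 70 events counted for the yeast strain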;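 also: median channel GFP fluorescence of the barcoded RPL19A-GFP strain; ratio of sample median GFP to plate DMSO average so 100% = DMSO; lower means less RPL19A-GFP as with rapamycin TOR inhibition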
# AGP1-GFP MLPCN: yeast TOR pathway AGP1-GFP modulation; actives 0.02% (n = 320,000); GFP response vs DMSO, % at 10 µM; AID 2066; S. cerevisiae AGP1-GFP multiplex flow cytometry, 3 h; GFP as percent of DMSO wells;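 active = GFP response relative to DMSO above a set limit, near screen average plus 3 SD, cut at about 150% in these data; inconclusive = fewer than 70 cells counted for the yeast strain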;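 also: median GFP channel fluorescence of the gated AGP1 strain per well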
# CIT2 TOR yeast: yeast TOR pathway CIT2-GFP modulation | S. cerevisiae CIT2-GFP strain, flow cytometry, 3 h; 100 means same as DMSO wells | GFP response vs DMSO, % at 10 µM | actives 0.065% (n = 320,000) | AID 2029;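 active = GFP response relative to DMSO above a set limit, near the screen mean plus 3 SD, cut at about 150% in these data; inconclusive = Fewer than 70 cells measured for a yeast strain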;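 also: ratio of well median GFP fluorescence to mean of DMSO wells on the plate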
# MEP2 TOR yeast: yeast TOR pathway MEP2-GFP modulation; S. cerevisiae MEP2-GFP strain, flow cytometry GFP, 3 h; 100% = DMSO control level; GFP response vs DMSO, % at 10 µM; actives 0.51% (n = 330,000); AID 2016;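 active = GFP response versus DMSO above a set limit, roughly screen mean plus 3 SD, cut at about 180% in these data; inconclusive = fewer than 70 cells counted for a yeast strain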;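 also: median GFP fluorescence of the barcode-gated MEP2-GFP cells per well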
# Numbers without * were called inactive; ? = inconclusive; / = no result given; + = active, no number; [ ] = remark or other dose.
SMILES,LAP4-GFP MLPCN,RPL19A TOR yeast,AGP1-GFP MLPCN,CIT2 TOR yeast,MEP2 TOR yeast
OCC1(Cc2ccccc2)CCCN(Cc2ccc(-c3ccco3)cc2)C1 (stereo unspecified),92,36*[may fluoresce violet],27,?,328*[may fluoresce violet]
Cc1nn(Cc2ccccc2)c(C)c1/C=N/NC(=O)c1ccncc1,/,101,/,/,90
COc1ccc2c(c1)c(C(C)=O)c(C)n2-c1ccccc1OC,151*,80,91,95,100
CCN1CCN(C(=O)/C=C/c2ccc(C)o2)CC1,90,104,104,109,103
COC(=O)C(Cc1ccc(O)cc1)NC(=O)c1ccc2c(c1)OCCO2 (stereo unspecified),67,39*[may fluoresce violet],?,?,237*[may fluoresce violet]
O=C(O)Cn1cc(/C=C/[N+](=O)[O-])c2ccccc21,103,103,106,105,105
CCCCC1=CC2=CC(=O)C(C)(OC(=O)CC)C(=O)C2=CO1 (stereo unspecified),52,35*[may fluoresce violet],?,?,260*[may fluoresce violet]
O=C(Nc1ccc(F)cc1)c1cc2cc(Cl)ccc2[nH]1,132,105,102,142,190*
Cn1nc(-c2ccccc2)c2nc3ccccc3nc21,?,?,/,92,?
COc1ccc(Nc2cc(C(=O)NCCCOC(C)C)c3ccccc3n2)c(OC)c1,109,102,95,115,140
Oc1ccc(N=Nc2ccc3c(c2)OCCO3)c2cccnc12,128,95,113,117,116
CSC1=NC(=O)/C(=C/c2ccc(SC)cc2)S1,176*,78,84,51,98
O=C(CN1CCCC1)Nc1cc(C(F)(F)F)cc(C(F)(F)F)c1,151*,90,131,98,125
COc1cc(NC(=O)c2ccc(Cl)cc2)c2ncccc2c1,108,114,107,108,119
COc1ccccc1N1CCN(C(=O)C(Sc2ccccc2)c2ccccc2)CC1 (stereo unspecified),93,40*[may fluoresce violet],/,?,261*[may fluoresce violet]
CCOC(=O)N1CCN(C(=O)CSc2ccc(-c3ccc(OC)c(OC)c3)nn2)CC1,103,101,105,98,95
C/C(=N\NC(=O)Cc1ccc([N+](=O)[O-])cc1)c1cccnc1,79,99,122,151*,165
N#Cc1c(NC(=O)/C=C/C(=O)O)sc2c1CCN(Cc1ccccc1)C2,72,23*[may fluoresce violet],?,?,367*[may fluoresce violet]
COc1ccc(CN(C(=O)c2snc(C(N)=O)c2N)C(C(=O)NC2CCCC2)c2cc(OC)ccc2OC)cc1 (stereo unspecified),74,41*[may fluoresce violet],?,?,302*[may fluoresce violet]
O=C(Nc1nnc(COc2ccccc2F)s1)Nc1ccccc1F,107,96,105,103,96
O=C(NCC(c1ccc(F)cc1)N1CCOCC1)c1ccccc1F (stereo unspecified),110,98,107,101,96
CC(NC(=O)c1ccc([N+](=O)[O-])o1)C12CC3CC(CC(C3)C1)C2 (stereo unspecified),40,16*[may fluoresce violet],?,?,?
CC(=O)c1ccc(S(=O)(=O)Nc2cccc(-c3cn4c(n3)SCC4)c2)cc1,92,108,101,107,105
O=C(C1CCN(Cc2nc(Cc3cccc(F)c3)no2)CC1)N1CCOCC1,132,102,110,113,178*
COc1ccc(NCc2nnc(SCC(=O)Nc3cc(C(F)(F)F)ccc3Cl)o2)cc1,100,97,104,/,97
SMILES,LAP4-GFP MLPCN,RPL19A TOR yeast,AGP1-GFP MLPCN,CIT2 TOR yeast,MEP2 TOR yeast
CCCn1c(=N)c(C(=O)NC2CCCC2)cc2c(=O)n3cccc(C)c3nc21,94,43*,95,98,345*
COc1ccc(C(=O)c2no[n+]([O-])c2C(=O)c2ccc(OC)cc2)cc1,156*,86,89,57,86
COc1ccc(N=c2oc3cc(O)ccc3cc2C(=O)NCC2CCCO2)c(OC)c1 (stereo unspecified),82,43*[may fluoresce violet],?,?,348*[may fluoresce violet]
O=C(Nc1cccc(Cl)c1N1CCCC1)c1ccc([N+](=O)[O-])o1,211*,82,81,67,82
CCN(CC)c1ccc(NC(=O)COC(=O)c2cccs2)cc1,136,16*[may fluoresce violet],?,?,243*[may fluoresce violet]
O=C(COc1ccc([N+](=O)[O-])cc1)Nc1ccc(S(=O)(=O)N2CCOCC2)cc1,96,58,24,?,399*[may fluoresce violet]
COC(=O)[C@@]1(Cc2ccc(OC)cc2)[C@@H]2C(=CC(=O)[C@H]2CC(=O)C(=O)N(C)C)CN1C(=O)c1ccccc1,107,104,100,111,94
O=C(CSc1nnc(-c2ccccc2)o1)N1CCCC1,68,39*[may fluoresce violet],?,?,180*[may fluoresce violet]
O=C(O)C1CSC2(c3ccc4c(c3)OCCO4)CCC(=O)N12 (stereo unspecified),105,99,100,107,96
CCOC(=O)N1CCN(C(=O)c2cc3c(-c4cccc(OC)c4)nn(C)c3s2)CC1,100,95,98,92,103
CN1C(=O)Cn2c1nc1ccccc12,93,87,/,83,88
CC(Oc1cccc(Cl)c1)C(=O)Nc1cc(S(=O)(=O)N2CCOCC2)ccc1N1CCCCC1 (stereo unspecified),105,103,107,102,103
CCn1c(SCC(=O)N2CCCCC2)nc2c1c(=O)n(C)c(=O)n2C,90,62,14,?,393*[may fluoresce violet]
COc1ccc(C(=O)C2CCCN(C(=O)c3cccnc3OC)C2)cc1F (stereo unspecified),92,93,101,97,96
CCOC(=O)C1CCCN(C(=O)C2CCN(S(=O)(=O)c3cccs3)CC2)C1 (stereo unspecified),86,94,18,?,226*[may fluoresce violet]
CSc1ccc(NC(=O)N2CCN(c3nc4ccccc4s3)CC2)cc1,94,60,?,?,212*[may fluoresce violet]
COc1ccc(NS(=O)(=O)c2ccc3nc(COc4cccc5ccccc45)[nH]c3c2)cc1,92,102,97,95,100
COc1cccc(NC(=O)Cc2ccccc2)c1,108,98,78,87,86
CN(C(=O)CSc1ncnc2sc(-c3ccccc3)cc12)C1CCS(=O)(=O)C1 (stereo unspecified),102,104,92,97,97
O=[N+]([O-])c1ccccc1C1Nc2cccc3cccc(c23)N1,103,63,24,?,476*[may fluoresce violet]
COc1ccccc1N1CCN(C(=O)CSc2ccccc2)CC1,111,102,97,105,107
O=C(Nc1cccc(-c2cccc(F)c2)c1)C1CCN(C2CCC2)CC1,95,108,106,116,109
O=C(O)c1nn(-c2ccccc2C(F)(F)F)cc1O,95,98,99,105,93
Cc1cccc(OCC(=O)N2CCN(C(=O)c3ccco3)CC2)c1,91,98,96,102,100
O=C(c1ccc(S(=O)(=O)Nc2ccccc2)cc1)N1CCOCC1,96,100,98,95,102
Cc1cc(=O)n2nc(-c3ccccc3)sc2n1,99,100,95,108,94

# Source: PubChem
